Common to all, as to set-up: species or system human, MV4-11 + K-562 + COLO205 + SK-N-BE2 + OVCAR-8
In one experiment the test system is CDK7. As to conditions: read-out: apparent Kd, compound concentrations: 100 nM and 1000 nM (sheet 'Samples'), n = 1.
The test system of the next experiment is ERCC2. To be noted: read-out: apparent Kd, compound concentrations: 100 nM and 1000 nM (sheet 'Samples'), n = 1.
The next experiment deals with FER. As to conditions: read-out: apparent Kd, compound concentrations: 100 nM and 1000 nM (sheet 'Samples'), n = 1.
For a further experiment, the system named is PIP4K2C. As to conditions: read-out: apparent Kd; compound concentrations: 100 nM and 1000 nM (sheet 'Samples'), CATDS: 1.61438790686462E-2; n = 1.
A further experiment relates to PLK4. To be noted: read-out: apparent Kd, compound concentrations: 100 nM and 1000 nM (sheet 'Samples'), n = 1.
In a further experiment the test system is PRKAA1. To be noted: read-out: apparent Kd; compound concentrations: 100 nM and 1000 nM (sheet 'Samples'), CATDS: 2.1062710392343101E-2; n = 1.
The test system of the next experiment is PTK2B. To be noted: read-out: apparent Kd, compound concentrations: 100 nM and 1000 nM (sheet 'Samples'), n = 1.
The subject of the next experiment is PTK2. To be noted: read-out: apparent Kd; compound concentrations: 100 nM and 1000 nM (sheet 'Samples'), CATDS: 2.57578339913308E-2; n = 1.
In a further experiment the test system is RPS6KA6. To be noted: read-out: apparent Kd, n = 1.
In a further experiment the test system is CDKL5. As to conditions: read-out: apparent Kd, compound concentrations: 100 nM and 1000 nM (sheet 'Samples'), n = 1.
Another experiment relates to DYRK1A. To be noted: read-out: apparent Kd, n = 1.
Another experiment has as its system FLT3. To be noted: read-out: apparent Kd, compound concentrations: 100 nM and 1000 nM (sheet 'Samples'), n = 1.
A further experiment concerns MARK4. To be noted: read-out: apparent Kd, n = 1.
The test system of the next experiment is PRKCD. To be noted: read-out: apparent Kd, n = 1.
Another experiment concerns PRKD2. To be noted: read-out: apparent Kd, n = 1.
A further experiment deals with PRKD3. To be noted: read-out: apparent Kd, n = 1.
A further experiment deals with MYLK3. As to conditions: read-out: apparent Kd, n = 1.
In the next experiment the test system is STK10. To be noted: read-out: apparent Kd, compound concentrations: 100 nM and 1000 nM (sheet 'Samples'), n = 1.
For the next experiment, the system named is PRKCQ. To be noted: read-out: apparent Kd, compound concentrations: 100 nM and 1000 nM (sheet 'Samples'), n = 1.
For a further experiment, the system named is LATS1. To be noted: read-out: apparent Kd; compound concentrations: 100 nM and 1000 nM (sheet 'Samples'), CATDS: 7.6284475672850502E-2; n = 1.
The mark [1] stands for this setting: compound concentrations:100 nM and 1000 nM (sheet 'Samples').

Read-outs that look alike come from different tables or passages of the source.

Turning to `Cl.Cn1c(=O)c(Cc2ccccc2F)cc2cnc(NC3CCOCC3)nc21` [RO3305377-001], the potency estimated from few doses with CDK7 (CATDS: 3.4029245989281497E-2) was 380 nM; with ERCC2 (CATDS: 3.95504986982557E-2), 299 nM; in the experiment on FER (CATDS: 3.5160978159500297E-2) it was 361 nM; in the experiment with PIP4K2C, 2170 nM; in the experiment with PLK4 (CATDS: 2.6104796567006299E-2), 613 nM; in the experiment on PRKAA1 it was 980 nM. The potency estimated from few doses was 390 nM with PTK2B (CATDS: 3.3520584845693903E-2); 630 nM in the experiment on PTK2; 485 nM in the experiment with RPS6KA6 (compound concentrations: 100 nM and 1000 nM (sheet 'Samples'), CATDS: 2.9562664752210699E-2).
`O=C1N=C(NCCc2ccccc2Cl)S/C1=C\c1ccc2ncccc2c1` [RO4498484-000]: the potency estimated from few doses is 1600 nM in the experiment with CDKL5 (CATDS: 6.1493092563951302E-2); 673 nM in the experiment on DYRK1A (compound concentrations: 100 nM and 1000 nM (sheet 'Samples'), CATDS: 8.1161352179904903E-2); 1470 nM in the experiment with FLT3 (CATDS: 6.2849399961882796E-2).
Turning to `Cc1occc1-c1nc(N)c(OC[C@@H](N)Cc2c[nH]c3ccccc23)cc1-c1cc2c(C)n[nH]c2cn1` [GSK1660450B], the potency estimated from few doses in the experiment on DYRK1A (setting [1]) is 1790 nM; in the experiment with MARK4 (setting [1]), 1110 nM; with PRKCD (setting [1]) it was 8.62 nM; in the experiment on PRKD2 (setting [1]), 386 nM; in the experiment with PRKD3 (setting [1]), 170 nM; with RPS6KA6 (setting [1]), 19.1 nM.
Turning to `NS(=O)(=O)c1ccc(N/C=C2\C(=O)Nc3ccc4ncsc4c32)cc1` [GW297361X], the potency estimated from few doses was 448 nM with CDKL5 (CATDS: 5.4362762723509199E-2); 799 nM with FLT3 (CATDS: 4.1021562023835299E-2); 106 nM in the experiment on MYLK3 (compound concentrations: 100 nM and 1000 nM (sheet 'Samples'), CATDS: 0.13217199419509801); 2200 nM in the experiment on PRKD2 (compound concentrations: 100 nM and 1000 nM (sheet 'Samples'), CATDS: 2.8859084082920799E-2).
As to `O=C1N=C(NCc2ccccc2Br)S/C1=C\c1ccc2ncccc2c1` [RO4506918-000], the potency estimated from few doses in the experiment with DYRK1A (compound concentrations: 100 nM and 1000 nM (sheet 'Samples'), CATDS: 8.9156542240232201E-2) was 912 nM.
Turning to `CNc1nccc(-c2ccc3c(N)n[nH]c3c2)n1` [GSK2206003A], the potency estimated from few doses in the experiment on DYRK1A (compound concentrations: 100 nM and 1000 nM (sheet 'Samples'), CATDS: 5.2030559523690803E-2) was 1370 nM; in the experiment with MYLK3 (compound concentrations: 100 nM and 1000 nM (sheet 'Samples'), CATDS: 6.3436586084605395E-2), 601 nM; in the experiment on STK10 (CATDS: 6.2859781396148603E-2), 622 nM.
Regarding `NS(=O)(=O)c1ccc(N/N=C2\C(=O)Nc3ccc(-c4cnco4)cc32)cc1` [GW276655_KCGS], the potency estimated from few doses with MYLK3 (setting [1]) is 988 nM.
As for `COc1ccc(Nc2nccc(NCCNC(=O)Nc3cc(C)ccc3C)n2)cc1` [GSK1379899A], the potency estimated from few doses is 1270 nM in the experiment with ERCC2 (CATDS: 4.8239081355384503E-2); 821 nM with FER (CATDS: 5.8591090270846503E-2); 1100 nM with PRKD2 (compound concentrations: 100 nM and 1000 nM (sheet 'Samples'), CATDS: 5.1330821571124501E-2); 876 nM with PTK2B (CATDS: 5.6831578265935698E-2); 926 nM in the experiment with RPS6KA6 (compound concentrations: 100 nM and 1000 nM (sheet 'Samples'), CATDS: 5.53882917247734E-2).
Regarding `COc1cc[nH]c1/C=C1\C(=O)Nc2ccc(F)c(I)c21` [RO0281567-000], the potency estimated from few doses was 374 nM in the experiment with FLT3 (CATDS: 0.206841572593601); 1520 nM in the experiment on MYLK3 (compound concentrations: 100 nM and 1000 nM (sheet 'Samples'), CATDS: 0.10963488486357401).
For `CNCC1CCn2c(c(C3=C(c4cn(C)c5ccccc45)C(=O)NC3=O)c3ccccc32)C1` (centres unmarked) [RO0318676-000], the potency estimated from few doses is 945 nM with CDK7 (CATDS: 3.3814045459066702E-2); 976 nM with ERCC2 (CATDS: 3.3447385930038299E-2); 929 nM in the experiment on FER (CATDS: 3.4006049633961401E-2); 48.7 nM in the experiment with PRKCD (compound concentrations: 100 nM and 1000 nM (sheet 'Samples'), CATDS: 0.12623439225341199); 61.3 nM in the experiment on PRKCQ (CATDS: 0.111424858077941); 849 nM with PTK2B (CATDS: 3.5074234548869702E-2). In addition, the potency estimated from few doses with RPS6KA6 (compound concentrations: 100 nM and 1000 nM (sheet 'Samples'), CATDS: 8.7281654841073406E-2) is 98.7 nM.
For the compound `Cl.Nc1nc(-c2ccc3c(c2)C(=Cc2cc(Br)c(O)c(Br)c2)C(=O)N3)cs1` [GW407323A], the potency estimated from few doses in the experiment on CDKL5 (CATDS: 9.5267986760985093E-2) was 73.7 nM; in the experiment on DYRK1A (compound concentrations: 100 nM and 1000 nM (sheet 'Samples'), CATDS: 7.6450134498411204E-2), 110 nM; with MARK4 (compound concentrations: 100 nM and 1000 nM (sheet 'Samples'), CATDS: 2.9036597376729201E-2), 1630 nM; in the experiment on MYLK3 (compound concentrations: 100 nM and 1000 nM (sheet 'Samples'), CATDS: 0.25523575381679198) it was 17.2 nM; in the experiment with PRKD2 (compound concentrations: 100 nM and 1000 nM (sheet 'Samples'), CATDS: 3.4430997277348899E-2), 812 nM; in the experiment with PRKD3 (compound concentrations: 100 nM and 1000 nM (sheet 'Samples'), CATDS: 3.1520603000909302E-2), 1130 nM.
`CC(C)N1CC(=O)N(C)c2cnc(Nc3cccc(S(=O)(=O)CCN4CCOCC4)c3)nc21` [BI00009348]: in the experiment on STK10 (CATDS: 5.40109770146803E-2), the potency estimated from few doses was 1450 nM.
`Cl.Cn1cc(C2=C(c3c4n(c5ccccc35)CCNC4)C(=O)NC2=O)c2ccccc21` [RO0318365-001]: the potency estimated from few doses with CDK7 (CATDS: 7.1923944144695898E-2) is 734 nM; with ERCC2 (CATDS: 7.4045119432564296E-2) it was 696 nM; in the experiment with FER (CATDS: 6.02044843999179E-2) it was 1060 nM; in the experiment on PLK4 (CATDS: 5.91687426181325E-2), 1100 nM; in the experiment on PRKCD (compound concentrations: 100 nM and 1000 nM (sheet 'Samples'), CATDS: 4.8671677826933601E-2), 1810 nM; in the experiment on PRKCQ (CATDS: 7.9846572084882106E-2) it was 607 nM. The potency estimated from few doses with PTK2B (CATDS: 6.7595952047570504E-2) was 828 nM.
`COc1cccc(C2=C(c3c(C)n(C)c4ccccc34)C(=O)NC2=O)c1` [RO3300167-000]: the potency estimated from few doses in the experiment on LATS1 was 1700 nM; in the experiment on MARK4 (compound concentrations: 100 nM and 1000 nM (sheet 'Samples'), CATDS: 8.0513919134026293E-2), 1480 nM; with PRKD2 (compound concentrations: 100 nM and 1000 nM (sheet 'Samples'), CATDS: 8.0855416148342393E-2), 1470 nM; in the experiment with PRKD3 (compound concentrations: 100 nM and 1000 nM (sheet 'Samples'), CATDS: 7.4607672697658597E-2), 1800 nM.

The values are drawn from article PMC11062922 (Nature Chemical Biology, 2023).
